TDP1 cell CPT – DT40-hTDP1 cell growth loss with CPT | AID 686979 | Potency, µM (top dose mostly 46.2 µM), without a hit: top-dose activity change, negative = growth inhibition, actives largely listed as inhibitors | chicken DT40 Tdp1-/-;hTDP1 cells + 20 nM CPT, ATP luminescence, 48 h | hit rate 12% among 420,000; also: potency is read from the fitted curve at half-maximal effect; % is scaled to controls: 0 for no effect and ±100 for the full control effect; nearly all actives have a fitted effect of over 55% in size
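Chicken DT40 Tdp1-/- cells complemented with human TDP1, 400 cells/well, exposed to compounds plus 20 nM camptothecin for at least 48 h at 37 C; viability read as ATP content by CellTiter-Glo luminescence.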
SW480 rereplic – inducers of DNA re-replication in SW480 colon cancer cells; SW480 DNA re-replication, Hoechst DNA content imaging, 48 h; Potency, µM (highest dose often 46.1 µM), inactives show at the top dose re-replication activation, hits mostly activators; hit rate 1.8% among 340,000; AID 624297; also: potency is read from the fitted curve at half-maximal effect; % of control where 0% means no effect; nearly all actives have a fitted effect of over 55% in size
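DNA re-replication was detected as more nuclei of elevated Hoechst intensity after 48 hr exposure to compound (23 nL pinned per well of 250 cells).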
MCF10A rerep – DNA re-replication induction in MCF 10a cells. Potency, µM (top dose mostly 46.1 µM), for the others: top-dose activity, positive = re-replication, actives largely listed as activators. hit rate 2.9% among 350,000. AID 624296. MCF 10A DNA re-replication, Hoechst nuclear intensity, 48 h; also: potency is read from the fitted curve at half-maximal effect; % of control where 0% means no effect; nearly all actives have a fitted effect of over 50% in size
IL1B secr inh – inhibitors of inflammasome signaling (IL-1 beta secretion); THP-1 LPS/ATP IL-1B secretion, AlphaLISA, 16 h; hits give low values; activity change, % at 57.5 µM; hit rate 4.7% among 360,000; AID 743279; in the data active = activity change below about -50%; inconclusive = mostly about -30% to -49%; also: % is scaled to controls: 0 for no effect and ±100 for the full control effect
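THP-1 cells pretreated 1 hr with compounds (up to 57.5 uM final), then stimulated with LPS (250 ng/mL final) plus ATP (1.25 mM final); secreted IL-1B measured by AlphaLISA after 16 hr, decreased signal indicating inhibition.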
TDP1 cell noCPT – qHTS for Inhibitors of human tyrosyl-DNA phosphodiesterase 1 (TDP1): qHTS in cells in absence of CPT | DT40 Tdp1-/- hTDP1 cells, no CPT, ATP luminescence, 48 h | Potency, µM (titrated, usually from 46.2 µM), inactives show at the highest dose activity change, negative = growth inhibition, usual class: inhibitors | hit rate 15% among 420,000 | AID 686978, 2013; also: potency is read from the fitted curve at half-maximal effect; % is scaled to controls: 0 for no effect and ±100 for the full control effect; nearly all actives have a fitted effect of over 55% in size
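DT40 Tdp1-/-;hTDP1 cells, no CPT (DMSO vehicle only), 400 cells/well; compounds pin-transferred; ≥48 hr, 37 °C; CellTiter-Glo 30 min RT dark, luminescence read.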
BCR signal inh – inhibitors of chronic active B-cell receptor signaling. ABC-DLBCL IkBa-CBG/CBR reporter, luminescence ratio, 4 h. Potency, µM (doses to about 46.1 µM), inactives show top-dose activity change, negative = inhibition, usual class: inhibitors. hit rate 0.05% among 340,000. AID 493014; active = well fitted inhibition curve with a large enough effect in the signal ratio, with a control signal flat, not every such curve was filed as active; inconclusive = small, poorly fitted or top-dose-only effect, or effect the other way, or a change in a side signal; the % refers to the signal ratio;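 also: potency is read from the fitted curve at half-maximal effect; plate controls were basal doxycycline-induced cells for no effect and cells given 10 µM MG132 for full effect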
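TMD8 human ABC-DLBCL cells with doxycycline-inducible IκBα–green luciferase fusion and unfused red luciferase, in 0.5% FBS medium; compounds up to 46 uM, 4 h at 37C. Green/red luminescence ratio, filter-overlap corrected, fitted to concentration-response curves.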
An asterisk follows results filed as active; ? = inconclusive; . = not tested or not shown; [ ] = another dose, or the depositor's remark. In the library only some 19% were active in any assay of this set; here they are far more common. Unless noted, calls follow the shape of the dose curve; as a rule, active = well fitted curve in the direction sought with a large enough effect; inconclusive = small, poorly fitted or top-dose-only effect, or another doubt; inactive = no such curve, though single readings can be large; an effect the other way counts as inactive or inconclusive.

SMILES	TDP1 cell CPT	SW480 rereplic	MCF10A rerep	IL1B secr inh	TDP1 cell noCPT	BCR signal inh
CC(C)NCC(O)(c1ccc(Cl)cc1)c1ccc(Cl)cc1	?	16%	7%	-84*	21µM*	?
COc1ccc(CC(=O)Nc2nc(-c3ccc(F)c(F)c3)cs2)cc1	21µM*	?	?	-85*	16µM*	?
CC(=O)NC(=S)c1c(N)n(Cc2ccccc2)c(=O)n(C)c1=O	.	.	.	.	.	11%
COc1ccc(NC(=O)c2cc3n(n2)C(C(F)(F)F)CC(c2ccco2)N3)cc1 (stereo unspecified)	-22%	15%	23%	?	?	5%
Clc1ccc(Cn2c(-c3cccnc3Cl)nc3ccccc32)cc1	?	12%	19%	3	?	-6%
COc1cccc(-c2noc(C3CCCN(C(=O)c4ccccc4OC)C3)n2)c1 (stereo unspecified)	?	0%	9%	21	?	?
OC(c1ccc(F)cc1)c1nc(-c2cccc(F)c2)cs1 (stereo unspecified)	?	.	.	-18	?	.
COc1ccc(NC(=O)[C@@H]2CC=C[C@@H]3CCN(C4CC4)C(=O)[C@@H]32)cc1	-6%	.	.	.	0%	.
Cn1nc(C2CC2)cc1NC(=O)C1(C)CCN1C(=O)CCc1ccccc1 (stereo unspecified)	-25%	.	.	13	-20%	.
CN(C)c1ccc(-c2cncnc2NCCN2CCOCC2)cc1	0.92µM*	.	.	.	1.2µM*	.
CNC(=O)C[C@@H]1CC[C@@H]2[C@H](COC[C@H](O)CN2S(=O)(=O)c2ccccc2Cl)O1	-3%	.	.	-1	-5%	.
COc1cc(OC)cc(C(=O)N2c3ccc(F)cc3CCC2C)c1 (stereo unspecified)	10µM*	-1%	-1%	-1	12µM*	0%
NC(=O)C1CCN(C(=O)c2ccc3c(=O)n(Cc4ccco4)c(SCc4ccc([N+](=O)[O-])cc4)nc3c2)CC1	?	1%	12%	-19	?	1%
Cc1cccc(N(C(=O)c2cnc3n(c2=O)CCS3)C2CCCCC2)c1	12µM*	20%	0%	6	?	4%
O=C(N/N=C/c1ccc([N+](=O)[O-])o1)c1cc(-c2ccc(-c3ccccc3)cc2)nc2ccccc12	4.1µM*	1.3µM*	0.92µM*	-8	0.46µM*	?
CCCN1CNc2c(c(=O)[nH]c(=S)n2CCc2ccc(Cl)cc2Cl)C1	?	.	.	.	13µM*	.
CCN1C(=O)c2ccccc2S(=O)c2ccc(C(=O)NCCN(CC(C)C)CC(C)C)cc21 (stereo unspecified)	?	21%	18%	?	23µM*	?
CC(C)(C)NC(=O)[C@@H]1CC[C@@H]2[C@@H]3CC[C@@H]4NC(=O)C=C[C@@]4(C)[C@H]3CC[C@]21C	.	-10%[20.6 µM]	-2%[20.6 µM]	.	.	.
CN(C)N=Nc1ccc(-c2cn(Cc3ccccc3)cn2)cc1	0%	6%	17%	-18	26µM*	?
CCOC(=O)C1=C(COC(=O)Cc2ccc(Cl)cc2)NC(=O)NC1C (stereo unspecified)	-1%	-31%	-2%	-9	1%	4%
CN1CCC(CO)(Cc2ccccc2)CC1	20%	-14%	5%	11	6%	-2%
CCCCCC(=O)NNC(=S)NC(=O)c1cccc([N+](=O)[O-])c1	15µM*	-12%	7%	33	13µM*	?
C=Cc1ccc(Cn2c(C)c(C(=O)NCCC#N)sc2=O)cc1	-2%	.	.	-22	-13%	.
O=C(O)CCc1ccc(-c2ccc(Cl)cc2)o1	-14%	?	21µM*	-3	-1%	?
CCCN1CCN(c2ncnc3sc(C(=O)Nc4ccc(N(CC)CC)cc4C)c(C)c23)CC1	23µM*	.	.	.	15µM*	.
SMILES	TDP1 cell CPT	SW480 rereplic	MCF10A rerep	IL1B secr inh	TDP1 cell noCPT	BCR signal inh
CCOc1ccccc1C(=O)Nc1cc2c(cc1N1CCCC1)n(CC)c(=O)n2CC	4.6µM*	-30%	?	-10	4.6µM*	?
CC1CCCCCCC1OC(=O)c1ccccc1C(=O)O (stereo unspecified)	-2%	-2%	-7%	1	-22%	.
COc1cc(C)c(COc2ncnc3ccccc23)cc1OC	?	-4%	-3%	7	?	-5%
O=C(Nc1cc(F)ccc1F)C1CCN(c2nc3ccccc3n3cccc23)CC1	-27%	.	.	.	?	.
CC(C)(C)c1ccc(C2C(C(=O)c3ccco3)=C(O)C(=O)N2CC2CCCO2)cc1 (stereo unspecified)	?	3%	1%	-3	18µM*	-4%
CC(=O)Nc1cc(-c2ccc(F)cc2)cn2c(-c3ccc(F)cc3)cnc12	16µM*	.	.	-5	18µM*	.
CCOC(=O)c1ccc(NC(=O)Cn2cnc3sc(C(=O)OCC)c(C)c3c2=O)cc1	-27%	.	.	.	-10%	11%
Cc1ccc(CNC(=O)CCC(=O)N2CC3CCCN3c3ccccc32)cc1 (stereo unspecified)	5.2µM*	.	.	.	18µM*	.
COC(=O)C1(Cc2ccccc2)NC(c2ccc(F)cc2)C2C(=O)N(C)C(=O)C21 (stereo unspecified)	-15%	-1%	-3%	12	?	13%
Cc1cccc(CNC(=O)c2ccc3nc(Cc4ccccc4)oc3c2)c1	21µM*	.	.	.	23µM*	.
CCn1c(=O)n(CC)c2cc(N3CCCC3)c(NC(=O)c3cc(Cl)ccc3OC)cc21	16µM*	?	?	-64*	21µM*	-7%
Cc1cc2oc(C(=O)N3CCN(Cc4ccccc4)CC3)c(C)c2cc1C	26µM*	-14%	?	-15	?	.
O=C(C(=Cc1ccccc1)CN1CCCCC1)c1ccccc1	0.73µM*	2.9µM*	0.65µM*	-104*	1.5µM*	.
CN(Cc1ccc(C(C)(C)C)cc1)C(=O)C1CCN(C(=O)Nc2ccccc2)CC1	?	-274%	31%	-60*	23µM*	-18%
N#CC(C(=S)Nc1ccccc1)c1nc2ccccc2[nH]1 (stereo unspecified)	5.2µM*	?	?	26	5.2µM*	?
COc1cc(OC)c(S(=O)(=O)Nc2ccc(C(=O)O)cc2)cc1S(=O)(=O)Nc1ccc(C(=O)O)cc1	3%	-11%	-2%	2	-10%	-4%
CCCc1cc(=O)[nH]c(SCC(=O)N(C)C2CCCCC2)n1	17%	2%	13%	14	0%	13%
CC(C)CC(N)c1csc(Nc2ccc(C(F)(F)F)cn2)n1 (stereo unspecified)	12µM*	.	.	-54*	6.5µM*	.
Cc1csc(=O)n1CC(=O)OC(C)C(=O)Nc1cccc(Cl)c1 (stereo unspecified)	-15%	8%	-16%	-9	-17%	?
CC(=O)Nc1c(I)cc(I)c(C(=O)O)c1I	-15%	-8%	2%	.	-11%	.
